# In PubChem BioAssay (Tox21):
# Several values for one entry are separate records, joined by “and”; a condition that tells them apart may be missing. Equal entries are not always repeated. Inconclusive results are not listed. Entries that show only a call come without a potency. Activity calls are given as the source filed them. Unless noted, calls follow the shape of the dose curve; as a rule, active = well fitted curve in the direction sought with a large enough effect in the repeat runs; inconclusive = weak or mixed curves; inactive = flat fitted curve, though single readings scatter.
# How the values were obtained:
# [1] = qHTS assay to test for compound auto fluorescence at 535 nm (green) in HEK293 cells (AID 720680)
# [2] = qHTS assay to test for compound auto fluorescence at 460 nm (blue) in HEK293 cell free culture (AID 720681)
# Method in brief: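 Test compounds were pinned into cell-free culture medium (DMEM with 10% FBS) and fluorescence was read directly at Ex/Em 405/460 nm. Signals were expressed as fluorescence equivalents of triamterene, with DMSO vehicle as control.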
# [3] = qHTS assay to test for compound auto fluorescence at 535 nm (green) in HEK293 cell free culture (AID 720682)
# Method in brief: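 Cell-free medium (DMEM, 10% FBS) receives compound or DMSO by pintool. Plate read directly at Ex 485/Em 535 nm. Signal converted to fluorescein equivalency.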
# [4] = qHTS assay to test for compound auto fluorescence at 590 nm (red) in HEK293 cell free culture (AID 720683)
# Method in brief: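 Tox21 10K library compounds were pinned into cell-free DMEM with 10% FBS and fluorescence was read at excitation 540 nm. Activity is expressed as Rose Bengal sodium equivalency.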
# [5] = qHTS assay to test for compound auto fluorescence at 590 nm (red) in HepG2 cell free culture (AID 720684)
# Method in brief: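 Ex 540 / Em 590 nm read of compound in cell-free MEM (10% FBS). Rose Bengal sodium reference.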
# [6] = qHTS assay to test for compound auto fluorescence at 460 nm (blue) in HepG2 cell free culture (AID 720685)
# Method in brief: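 Cell-free plates of MEM plus 10% FBS received 23 nL compound or DMSO vehicle; blue-channel (405/460 nm) intensity scored against triamterene as reference fluorophore.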
# [7] = qHTS assay to test for compound auto fluorescence at 535 nm (green) in HepG2 cell free culture (AID 720686)
# [8] = qHTS assay to test for compound auto fluorescence at 460 nm (blue) in HepG2 cells (AID 720687)
# Method in brief: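 Cells (2,000/well in MEM with 10% FBS) attached overnight at 37 C, then were exposed to compound or DMSO for 1 hr at 37 C, 5% CO2. Fluorescence read at Ex/Em 405/460 nm, expressed as triamterene-equivalent signal.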
# [9] = molecular target: Glucocorticoid receptor (Homo sapiens) (UniProt P04150); experiment: qHTS assay to identify small molecule agonists of the glucocorticoid receptor (GR) signaling pathway (AID 720691; active = well fitted activation curve with a large enough effect in the signal ratio in the repeat runs, not every such curve was filed as active; the % refers to the signal ratio)
# Chain of Glucocorticoid receptor (Homo sapiens) (P04150 whole entry, looked up): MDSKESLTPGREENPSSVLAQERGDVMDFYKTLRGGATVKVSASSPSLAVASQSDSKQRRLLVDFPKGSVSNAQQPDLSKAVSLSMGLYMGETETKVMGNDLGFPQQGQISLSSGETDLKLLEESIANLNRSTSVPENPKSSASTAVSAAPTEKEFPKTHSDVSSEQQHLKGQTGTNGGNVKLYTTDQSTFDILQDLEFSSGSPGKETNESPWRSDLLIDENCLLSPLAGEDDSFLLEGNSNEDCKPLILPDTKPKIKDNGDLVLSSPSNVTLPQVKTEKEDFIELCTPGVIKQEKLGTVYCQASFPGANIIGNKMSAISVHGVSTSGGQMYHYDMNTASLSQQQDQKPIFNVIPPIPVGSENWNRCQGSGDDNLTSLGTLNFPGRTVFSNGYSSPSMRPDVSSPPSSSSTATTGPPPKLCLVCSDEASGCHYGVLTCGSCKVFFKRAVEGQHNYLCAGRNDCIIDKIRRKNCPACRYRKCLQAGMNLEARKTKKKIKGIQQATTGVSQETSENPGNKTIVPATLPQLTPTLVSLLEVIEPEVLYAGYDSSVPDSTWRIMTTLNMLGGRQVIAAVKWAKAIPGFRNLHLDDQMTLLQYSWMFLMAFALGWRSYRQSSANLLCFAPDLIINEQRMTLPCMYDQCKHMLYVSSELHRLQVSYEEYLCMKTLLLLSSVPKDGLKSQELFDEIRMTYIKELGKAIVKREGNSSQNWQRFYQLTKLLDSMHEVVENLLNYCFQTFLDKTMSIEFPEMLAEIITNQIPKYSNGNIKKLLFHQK
# Method in brief: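 Steps: seed GR-bla HeLa cells, incubate 4 h at 37 C/5% CO2; pin-transfer DMSO-dissolved compounds; incubate 18 h at 37 C; add LiveBLAzer B/G FRET substrate; after 2 h at room temperature, measure fluorescence.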
# [10] = molecular target: Glucocorticoid receptor (Homo sapiens) (UniProt P04150); experiment: qHTS assay to identify small molecule antagonists of the glucocorticoid receptor (GR) signaling pathway (AID 720692; active = well fitted inhibition curve with a large enough effect in the signal ratio in the repeat runs, not every such curve was filed as active; the % refers to the signal ratio; also: potency is read from the fitted curve at half-maximal effect)
# Method in brief: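 Antagonism was scored as loss of dexamethasone-driven (5 nM final) reporter signal in HeLa cells bearing a glucocorticoid response element–beta-lactamase construct, after 18 h compound exposure at 37 C and 2 h FRET substrate loading.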
Structure (SMILES),outcome [1],outcome [2],outcome [3],outcome [4],outcome [5],outcome [6],outcome [7],outcome [8],outcome [9],Potency [10]
CNC(=S)N(C)C,inactive,inactive,inactive,inactive,inactive,inactive,inactive,inactive,inactive,inactive
O=c1[nH]cnc2[nH]ncc12,inactive,inactive,inactive,inactive,inactive,inactive,inactive,inactive,inactive,inactive
CC(CCO)CC(C)(C)C (stereo not drawn),inactive,inactive,inactive,inactive,inactive,inactive,inactive,inactive,inactive,inactive
CC(=O)c1ccc(O)cc1,inactive,inactive,inactive,inactive,inactive,inactive,inactive,inactive,inactive,inactive
COc1ccccc1OCC(O)CO (stereo not drawn),inactive,inactive,inactive,inactive,inactive,inactive,inactive,inactive,,
CCCCCCCCCCCC(=O)OC,inactive,inactive,inactive,inactive,inactive,inactive,inactive,inactive,inactive,inactive
CN(C)c1ccc(O)c2c1C[C@H]1C[C@H]3[C@H](N(C)C)C(=O)C(C(N)=O)=C(O)[C@@]3(O)C(=O)C1=C2O,inactive,inactive,inactive,inactive,inactive,inactive,inactive,inactive,inactive,inactive
O=C(O)c1cc2ccccc2cc1O,inactive,inactive,inactive,inactive,inactive,inactive,inactive,inactive,inactive,inactive
CC(O)CC(C)(C)O (stereo not drawn),inactive,inactive,inactive,inactive,inactive,inactive,inactive,inactive,inactive,inactive
COc1ccc(C)cc1N,inactive,inactive,inactive,inactive,inactive,inactive,inactive,inactive,inactive,inactive
COCCCN,inactive,inactive,inactive,inactive,inactive,inactive,inactive,inactive,inactive,inactive
COCCOC(=O)c1ccccc1C(=O)OCCOC,inactive,inactive,inactive,inactive,inactive,inactive,,inactive,inactive,inactive
CCNc1cccc(C)c1,inactive,inactive,inactive,inactive,inactive,inactive,,inactive,,
C=CC(=O)OCCC(=O)O,inactive,inactive,inactive,inactive,inactive,inactive,inactive,inactive,inactive,
O=C1c2ccccc2CCc2ccccc21,inactive,inactive,inactive,inactive,inactive,inactive,,inactive,,
CCCCCCCCCCCCCCCC(=O)OC(C)C,inactive,inactive,inactive,inactive,inactive,inactive,inactive,inactive,,
c1ccc2c(c1)Cc1ccccc1-2,inactive,inactive,inactive,inactive,inactive,inactive,,inactive,inactive,inactive
CCCOC(=O)c1ccccc1,inactive,inactive,inactive,inactive,inactive,inactive,inactive,inactive,inactive,inactive
CCO[Si](CCCN)(OCC)OCC,inactive,inactive,inactive,inactive,inactive,inactive,inactive,inactive,inactive,inactive
NCCNCCN,inactive,inactive,inactive,inactive,inactive,inactive,inactive,inactive,,
Clc1ccccn1,inactive,inactive,inactive,inactive,inactive,inactive,,inactive,,
O=C(O)CCCCCCCCC(=O)O,inactive,inactive,inactive,inactive,inactive,inactive,inactive,inactive,,
CSc1ccc(Cl)cc1,inactive,inactive,inactive,inactive,inactive,inactive,inactive,inactive,inactive,inactive
CCCCCCCCCCCCCCCCO,inactive,inactive,inactive,inactive,inactive,inactive,inactive,inactive,inactive,inactive
Nc1ccc(Cl)c(N)c1,inactive,inactive,inactive,inactive,inactive,inactive,inactive,inactive,,
Brc1ccc(Br)c(Br)c1,inactive,inactive,inactive,inactive,inactive,inactive,inactive,inactive,,
C[Si]1(C)O[Si](C)(C)O[Si](C)(C)O[Si](C)(C)O1,inactive,inactive,inactive,inactive,inactive,inactive,inactive,inactive,,

Structure (SMILES),outcome [1],outcome [2],outcome [3],outcome [4],outcome [5],outcome [6],outcome [7],outcome [8],outcome [9],Potency [10]
O=C1CCCC1,inactive,inactive,inactive,inactive,inactive,inactive,inactive,inactive,inactive,inactive
N[C@H](Cc1c[nH]c2ccccc12)C(=O)O,inactive,inactive,inactive,inactive,inactive,inactive,,inactive,inactive,
COc1ccc([N+](=O)[O-])cc1N,inactive,inactive,inactive,inactive,inactive,inactive,inactive,inactive,inactive,inactive
CC(C)CC(=O)CC(C)CC(C)C (stereo not drawn),inactive,inactive,inactive,inactive,inactive,inactive,inactive,inactive,inactive,inactive
NCCN1CCNCC1,inactive,inactive,inactive,inactive,inactive,inactive,inactive,inactive,,
N#Cc1ccccc1,inactive,inactive,inactive,inactive,inactive,inactive,inactive,inactive,inactive,inactive
CC(=O)OCCOC(C)=O,inactive,inactive,inactive,inactive,inactive,inactive,,inactive,inactive,inactive
COc1cc(OC)c(C(=O)CCCN2CCCC2)c(OC)c1,inactive,inactive,inactive,inactive,inactive,inactive,inactive,inactive,inactive,inactive
CC(CCl)OP(=O)(OC(C)CCl)OC(C)CCl (stereo not drawn),inactive,inactive,inactive,inactive,inactive,inactive,inactive,inactive,inactive,
CC(C)=CCl,inactive,inactive,inactive,inactive,inactive,inactive,inactive,inactive,inactive,inactive
OCc1cccc(Oc2ccccc2)c1,inactive,inactive,inactive,inactive,,inactive,inactive,inactive,,
CC(C)CCCCCCCOC(=O)CCCCC(=O)OCCCCCCCC(C)C,inactive,inactive,inactive,inactive,inactive,inactive,,inactive,inactive,inactive
CCOCC(=O)O,inactive,inactive,inactive,inactive,inactive,inactive,,inactive,inactive,inactive
O=C(O)c1ccc(S(=O)(=O)N(Cl)Cl)cc1,inactive,inactive,inactive,inactive,,inactive,inactive,inactive,inactive,inactive
CC(=O)OCc1ccccc1,inactive,inactive,inactive,inactive,,inactive,inactive,inactive,inactive,inactive
O=C(O)Cn1c(=O)n(Cc2ccc(Br)cc2F)c(=O)c2ccc(Cl)cc21,inactive,inactive,inactive,inactive,,inactive,,inactive,inactive,
OC1C(O)C(O)C(O)C(O)C1O (stereo not drawn),inactive,inactive,inactive,inactive,,inactive,,inactive,,
CCCCCCCO,inactive,inactive,inactive,inactive,,inactive,,inactive,inactive,inactive
CC(=O)Oc1ccc(C)cc1,inactive,inactive,inactive,inactive,,inactive,,inactive,inactive,inactive
CC1(C)CC(N)CC(C)(CN)C1 (stereo not drawn),inactive,inactive,inactive,inactive,inactive,inactive,,inactive,inactive,inactive
C=C(C)[C@H]1CC=C(C)C(=O)C1,inactive,inactive,inactive,inactive,,inactive,,inactive,inactive,inactive
COc1ccc(N)c(C)c1,inactive,inactive,inactive,inactive,,inactive,inactive,inactive,,
NC(=S)NNC(N)=S,inactive,inactive,inactive,inactive,,inactive,inactive,inactive,inactive,inactive
OCc1ccccc1,inactive,inactive,inactive,inactive,,inactive,inactive,inactive,inactive,inactive
C[C@]12CC[C@@H]3c4ccc(O)cc4CC[C@H]3[C@@H]1C[C@@H](O)[C@@H]2O,inactive,inactive,inactive,inactive,,inactive,,inactive,inactive,12 µM (active) and 38.9 µM (active)
COc1ccc(OC)cc1,inactive,inactive,inactive,inactive,,inactive,,inactive,inactive,inactive
